Test results from PubChem BioAssay.
Unmarked numbers belong to inactive results. The rule behind the calls is not given here.

The compounds below were run against Lethal factor (Bacillus anthracis) (UniProt P15917) (assay: Lethal factor protease inhibitors, Bacillus anthracis, multiplex microsphere cleavage assay, validation set (AID 588461)). Settings: flow cytometry, at 10 µM, stronger effect = higher value.
Lethal factor (Bacillus anthracis), sequence (P15917 whole entry, looked up): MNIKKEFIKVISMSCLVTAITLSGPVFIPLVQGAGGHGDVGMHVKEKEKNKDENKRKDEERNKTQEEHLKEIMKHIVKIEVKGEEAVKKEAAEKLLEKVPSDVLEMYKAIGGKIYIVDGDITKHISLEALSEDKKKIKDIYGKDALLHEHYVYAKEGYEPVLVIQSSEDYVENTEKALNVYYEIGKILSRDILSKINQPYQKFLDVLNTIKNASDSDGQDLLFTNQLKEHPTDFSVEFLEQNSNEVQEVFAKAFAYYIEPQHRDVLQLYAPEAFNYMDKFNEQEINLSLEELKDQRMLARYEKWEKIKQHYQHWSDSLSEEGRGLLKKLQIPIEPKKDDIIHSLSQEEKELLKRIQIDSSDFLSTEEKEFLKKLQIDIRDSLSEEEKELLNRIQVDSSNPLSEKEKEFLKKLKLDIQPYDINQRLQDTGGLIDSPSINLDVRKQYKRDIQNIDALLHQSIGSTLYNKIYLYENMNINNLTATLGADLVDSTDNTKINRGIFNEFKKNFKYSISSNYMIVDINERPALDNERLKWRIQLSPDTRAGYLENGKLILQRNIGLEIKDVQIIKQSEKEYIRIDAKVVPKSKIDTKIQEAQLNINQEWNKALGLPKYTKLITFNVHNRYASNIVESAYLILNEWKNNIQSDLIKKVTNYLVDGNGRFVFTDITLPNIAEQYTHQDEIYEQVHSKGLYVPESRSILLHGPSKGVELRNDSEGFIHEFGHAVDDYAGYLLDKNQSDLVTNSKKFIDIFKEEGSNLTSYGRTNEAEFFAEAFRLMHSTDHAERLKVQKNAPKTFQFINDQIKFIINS
With `O=C1CCCC(=O)C1=Cc1c[nH]c2ccccc12` the inhibition was -6.4%.
With `COc1ccc2[nH]c3c(c2c1)CCNC3C1CC=C(C)CC1` (configuration not stated) the inhibition was 3.8%.
`Cc1cc(=O)oc(C)c1C(=O)NCCC(C)C` gave an inhibition of 4%.
Compound `O=C(O)COc1ccc2occ(C(=O)c3ccccc3)c2c1` has an inhibition of 4.6%.
For `COc1ccc(/C=C(/C#N)c2cccnc2)cc1OC`, the inhibition was -7.4%.
`C#C[C@]1(O)CC[C@H]2[C@@H]3CCc4cc(O)ccc4[C@H]3CC[C@@]21C` was tested, and the inhibition was 6.8%.
`C#CCN(C)CCCOc1ccc(Cl)cc1Cl` showed an inhibition of -10.6%.
`CC(=O)N1N=C(c2cccs2)CC1c1ccc(C)o1` (configuration not stated) showed an inhibition of 1.7%.
Compound `O=C(NC1CC1)C1CCN(C2CCN(C(=O)Cc3ccc(F)cc3)CC2)CC1` has an inhibition of 4.9%.
Compound `CC(=O)OCC#CCSc1nc2ccccc2n1C` has an inhibition of -1.5%.
Compound `CC(C)CC(=O)Nc1ccc2oc(-c3ccncc3)nc2c1` has an inhibition of -2.1%.
`O=C(O)CCCN1C(=O)NC2NC(=O)NC21` (configuration not stated) was tested, and the inhibition was 0.4%.
In the case of `O=C(Nc1nc2ccccc2s1)c1ccc(F)cc1`, the inhibition is reported as -5.8%.
`CC(C)CC(NC(=O)c1cccc(Cl)c1)C(=O)O` (configuration not stated) gave an inhibition of 0.4%.
With `C[C@H]1C[C@@H]2[C@H]([C@@H](O)C[C@@]3(C)[C@H]2CC[C@]3(O)C(=O)CO)[C@@]2(C)C=CC(=O)C=C12` the inhibition was -0.7%.
With `NS(=O)(=O)c1cc(C2(O)NC(=O)c3ccccc32)ccc1Cl` (configuration not stated) the inhibition was -7.1%.
In the case of `CC(C)COC(=O)C1C(=O)CC(C)(O)C(C(=O)OCC(C)C)C1c1cccnc1` (configuration not stated), the inhibition is reported as 3.5%.
